This is an account of results in PubChem BioAssay (Tox21).

Results filed as inconclusive are left out. The source made the active and inactive calls. Unless noted, calls follow the shape of the full dose curve.

Assay [1] can be described thus: Nuclear factor erythroid 2-related factor 2/antioxidant responsive element (Nrf2/ARE) small molecule agonists: qHTS cell viability counter screen in human keratinocytes (AID 1919968; active = well fitted cell-killing curve with a large enough effect in the repeat runs; also: nearly all actives have a fitted effect of over 55% in size). The essentials:
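HaCaT ARE reporter line, 1,500 cells/well; 5 h settle, 37 C/5% CO2; cpd in DMSO pinned; 23 h exposure; CellTiter-Fluor, 1 h; fluorescence.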
A general note: Quantitative high-throughput screening tests each substance at several concentrations.

Assay [2] is described as follows: Nuclear factor erythroid 2-related factor 2/antioxidant responsive element (Nrf2/ARE) small molecule agonists: luciferase reporter gene qHTS assay in human keratinocytes (AID 1919969). Also: nearly all actives have a fitted effect of over 35% in size.
The target in assay [3] is Gonadotropin-releasing hormone receptor (Homo sapiens) (UniProt P30968). The assay is described as follows: Human gonadotropin-releasing hormone receptor (GnRHR) small molecule agonists, calcium flux assay in GnRHR-HEK293 cells (AID 1920063). Also: nearly all actives have a fitted effect of over 35% in size. Put shortly: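 GnRHR-HEK293, 1500 cells/well, 18 h 37 C/5% CO2; Ca dye 1 h 37 C; cpd pinned (DMSO), agonist mode; kinetic FL 480/540, 3 min, 1 s reads; 15 conc, n=3.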
Sequence of Gonadotropin-releasing hormone receptor (Homo sapiens) (P30968 whole entry, looked up): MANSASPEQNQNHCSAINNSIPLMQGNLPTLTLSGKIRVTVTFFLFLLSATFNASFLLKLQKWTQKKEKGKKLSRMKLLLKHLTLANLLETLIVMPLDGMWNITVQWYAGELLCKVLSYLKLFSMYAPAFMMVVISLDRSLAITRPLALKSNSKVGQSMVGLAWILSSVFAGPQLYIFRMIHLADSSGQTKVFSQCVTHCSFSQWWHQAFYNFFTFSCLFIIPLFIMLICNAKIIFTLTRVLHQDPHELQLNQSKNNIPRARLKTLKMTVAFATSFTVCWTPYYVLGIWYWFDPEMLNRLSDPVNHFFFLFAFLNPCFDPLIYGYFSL

Assay [4] can be described thus: G protein-coupled receptor (GPCR) small molecule agonists, calcium flux assay: HEK293 wild type cell line counter screen (AID 1920065). The essentials:
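Kinetic fluorescence at Ex/Em 480/540, recorded every second over 3 min, served as the read-out after compound addition. Each compound was tested at 15 concentrations in triplicate on cells pre-loaded with calcium dye for 1 h.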
(In general: Calcium flux is commonly read through the fluorescence of an indicator in the cells.)

Assay [5] in a line: p53 small molecule agonists, cell-based qHTS assay with human liver microsomes (AID 1963577).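 Also: p53 response element beta-lactamase reporter cells with liver microsomes plus NADPH.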 Put shortly:
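Reporter activation was measured by LiveBLAzer fluorescence intensity in p53RE-bla cells, which had been exposed to compounds for 16 h at 37 C alongside 0.5 mg/mL human liver microsomes and 0.5 mg/mL NADPH (final concentrations).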

The nature of assay [6]: p53 small molecule agonists, cell-based qHTS assay with rat liver microsomes (AID 1963578). The essentials:
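Compound in DMSO added to p53RE-bla cells 5 h post-plating; rat microsomes/NADPH 0.5 mg/mL final; 16 h, 37 C; LiveBLAzer 2 h RT.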

Assay [7] is described as follows: p53 small molecule agonists, cell-based qHTS assay with human liver microsomes: qHTS cell viability counter screen (AID 1963579). Also: nearly all actives have a fitted effect of over 45% in size. Put shortly:
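HLM-supplemented (0.5 mg/mL final) and NADPH-supplemented (0.5 mg/mL final) p53RE-bla cultures, 4,000 cells per well, were dosed with compounds in DMSO for 16 h at 37 C; luminescent ATP detection (CellTiter-Glo, 30 min, room temperature) quantified surviving cells.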

Assay [8] can be described thus: p53 small molecule agonists, cell-based qHTS assay with rat liver microsomes: qHTS cell viability counter screen (AID 1963580). Also: nearly all actives have a fitted effect of over 45% in size. Put shortly:
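Intracellular ATP, by CellTiter-Glo luminescence, defines viability. HCT-116 p53RE-bla cells, 4,000 per well, were compound-treated in the presence of rat liver microsomes and NADPH for 16 h at 37 C.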

Assay [9] can be described thus: p53 small molecule agonists, cell-based qHTS assay: qHTS cell viability counter screen (AID 1963581). Also: nearly all actives have a fitted effect of over 45% in size. The essentials: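 HCT-116 p53RE-bla cells, 4,000/well, plated 5 h before compound pin transfer; 16 h at 37 C; bla substrate 2 h RT; then CellTiter-Glo, 30 min RT, luminescence.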
A short description of assay [10]: p53 small molecule agonists, cell-based qHTS assay (AID 1963582; active = well fitted activation curve with a large enough effect in the signal ratio in the repeat runs, not every such curve was filed as active; the % refers to the signal ratio). The essentials: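 Reporter line: p53RE-bla. Pre-incubation 5 h, 37 C, 5% CO2; compound (DMSO, pin tool) 16 h, 37 C; B/G FRET substrate 2 h RT; fluorescence intensity read.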
Assay [11] has as its target 5-hydroxytryptamine receptor 2A (Homo sapiens) (UniProt P28223). The assay is described as follows: 5-hydroxytryptamine receptor 2A (HTR2A) small molecule agonists, cell-based qHTS assay (AID 1963587). Also: nearly all actives have a fitted effect of over 30% in size. Put shortly:
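Kinetic calcium-flux fluorescence (2 min, 1 sec intervals) after compound addition in agonist mode. HTR2A-CHO cells were cultured 18 h, then dye-loaded 1 h at 37 C.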

Assay [12] deals with Muscarinic acetylcholine receptor M1 (Homo sapiens) (UniProt P11229). The assay is described as follows: Cholinergic receptor muscarinic 1 (CHRM1) small molecule antagonists, cell-based qHTS assay (AID 1963588). Also: nearly all actives have a fitted effect of over 40% in size. Put shortly:
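CHRM1-CHO calcium-flux assay, antagonist mode. Cells were seeded 18 h, dye-loaded 1 h at 37 C and given compound for 5 min at RT, then acetylcholine was added at 50nM. FDSS fluorescence was read 3 min; 15 concentrations, three runs.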

Assay [13] shares this target. The assay is described as follows: Cholinergic receptor muscarinic 1 (CHRM1) small molecule agonists, cell-based qHTS assay (AID 1963589). Also: nearly all actives have a fitted effect of over 35% in size. Put shortly:
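Human M1 in stable CHO line; 18 h plating, 1 h dye load 37 C; cpd added (agonist mode); Ca2+ fluorescence kinetic read, 1 s intervals; 15 conc, 3 runs.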

In assay [14] the target is Beta-2 adrenergic receptor (Homo sapiens) (UniProt P07550). The assay is described as follows: Adrenergic beta2 receptor (ADRB2) small molecule antagonists, cell-based qHTS assay (AID 1963592). Also: series mostly up to about 92 µM; nearly all actives have a fitted effect of over 50% in size. The essentials:
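Cells (CHO, stable ADRB2 overexpression) incubated 18-20hr at 37C; compounds added from DMSO; agonist mix (1nM isoproterenol, 100uM IBMX, 25uM Ro-20-1724) added; 0.5hr RT; d2-cAMP and anti-cAMP-cryptate added; 1hr RT; 665/615 nm read.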

Assay [15] has the same target. The assay is described as follows: Adrenergic beta2 receptor (ADRB2) small molecule agonists, cell-based qHTS assay (AID 1963593).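 Also: CHO cells stably overexpressing human ADRB2.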 Put shortly: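 CHO cells stably over-expressing ADRB2 were plated overnight at 37C, then dosed with compounds plus a stimulation mix containing 100uM IBMX and 25uM Ro-20-1724 for 0.5hr at room temperature. cAMP was measured by HTRF competition, 1hr.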

For assay [16], the target named is D(2) dopamine receptor (Homo sapiens) (UniProt P14416). The assay is described as follows: Dopamine D2 receptor (DRD2) small molecule agonists, cell-based qHTS assay (AID 1963594). Also: nearly all actives have a fitted effect of over 35% in size. Also: potency is read from the fitted curve at half-maximal effect. Put shortly:
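cAMP accumulation in DRD2-HEK293 cells measured by HTRF after 1 h detection; compounds added 10 min before NKH477 (200nM […]) forskolin-analogue stimulation, 30 min at room temperature, with Ro20-1724 present at 0.1 mM final.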

A short description of assay [17]: cAMP Responsive Elements (CRE) small molecule agonists, cell-based qHTS assay (AID 1963590). Put shortly: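 HEK 293T CRE-bla, 2,000 cells/well, 18 h preincubation 37 C/5% CO2; cpds (DMSO) pinned, 3 h; LiveBLAzer B/G FRET substrate, 2 h RT.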
The nature of assay [18]: cAMP Responsive Elements (CRE) small molecule antagonists, cell-based qHTS assay (AID 1963591; active = well fitted inhibition curve with a large enough effect in the signal ratio in the repeat runs, not every such curve was filed as active; the % refers to the signal ratio). Put shortly: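 Beta-lactamase reporter read by FRET substrate (LiveBLAzer B/G) after 2 h at room temperature. CRE-bla HEK293T cells had received compound plus 0.25 uM (final) NKH477 for 3 h at 37 °C.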
In assay [19] the target is D(2) dopamine receptor (Homo sapiens) (UniProt P14416). The assay is described as follows: Dopamine D2 receptor (DRD2) small molecule antagonists, cell-based qHTS assay (AID 1963595; active = well fitted inhibition curve with a large enough effect in the signal ratio in the repeat runs, with a control signal flat; the % refers to the signal ratio). Put shortly: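 DRD2-HEK293; 0.1 mM Ro20-1724; cpd 10 min RT; NKH477 200 nM + quinpirole 12 nM, 30 min RT; HTRF cAMP (cAMP-d2/anti-cAMP cryptate), 665/620 nm ratio after 1 h.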
Sequence of D(2) dopamine receptor (Homo sapiens) (P14416 whole entry, looked up): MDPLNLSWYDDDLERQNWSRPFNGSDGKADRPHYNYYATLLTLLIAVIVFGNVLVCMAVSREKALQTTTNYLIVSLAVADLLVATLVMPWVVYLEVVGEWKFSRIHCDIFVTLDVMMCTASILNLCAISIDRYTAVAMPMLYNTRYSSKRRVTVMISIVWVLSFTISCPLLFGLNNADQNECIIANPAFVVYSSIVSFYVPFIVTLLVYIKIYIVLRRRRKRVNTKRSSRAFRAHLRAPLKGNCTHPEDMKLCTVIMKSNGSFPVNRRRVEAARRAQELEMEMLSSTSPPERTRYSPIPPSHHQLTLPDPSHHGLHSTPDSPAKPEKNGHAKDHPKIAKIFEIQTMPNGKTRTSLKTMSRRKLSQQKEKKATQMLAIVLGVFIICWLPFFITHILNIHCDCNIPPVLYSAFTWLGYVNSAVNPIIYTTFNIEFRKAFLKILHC
Assay [20] has as its target 5-hydroxytryptamine receptor 2A (Homo sapiens) (UniProt P28223). The assay is described as follows: 5-hydroxytryptamine receptor 2A (HTR2A) small molecule antagonists, cell-based qHTS assay (AID 1963586). Also: nearly all actives have a fitted effect of over 45% in size. Put shortly: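 Antagonist-mode intracellular calcium assay: DOI (4 nM) added after 5 min compound pre-incubation at room temperature to dye-loaded HTR2A-CHO cells. Fluorescence followed for 3 min, sampled every second.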

Sequence of Muscarinic acetylcholine receptor M1 (Homo sapiens) (P11229 whole entry, looked up): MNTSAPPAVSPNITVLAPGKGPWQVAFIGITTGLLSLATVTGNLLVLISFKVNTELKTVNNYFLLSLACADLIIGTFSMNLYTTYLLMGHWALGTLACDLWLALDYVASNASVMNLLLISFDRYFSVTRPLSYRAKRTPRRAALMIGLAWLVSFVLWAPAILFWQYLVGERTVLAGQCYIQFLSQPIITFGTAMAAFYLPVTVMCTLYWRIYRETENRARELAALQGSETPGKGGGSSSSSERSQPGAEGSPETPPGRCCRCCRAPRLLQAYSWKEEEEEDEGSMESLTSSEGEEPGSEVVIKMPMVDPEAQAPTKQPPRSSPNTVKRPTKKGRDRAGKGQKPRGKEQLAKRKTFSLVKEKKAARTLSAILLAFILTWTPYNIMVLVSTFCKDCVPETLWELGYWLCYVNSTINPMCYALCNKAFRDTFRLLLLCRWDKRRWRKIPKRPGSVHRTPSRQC
Sequence of 5-hydroxytryptamine receptor 2A (Homo sapiens) (P28223 whole entry, looked up): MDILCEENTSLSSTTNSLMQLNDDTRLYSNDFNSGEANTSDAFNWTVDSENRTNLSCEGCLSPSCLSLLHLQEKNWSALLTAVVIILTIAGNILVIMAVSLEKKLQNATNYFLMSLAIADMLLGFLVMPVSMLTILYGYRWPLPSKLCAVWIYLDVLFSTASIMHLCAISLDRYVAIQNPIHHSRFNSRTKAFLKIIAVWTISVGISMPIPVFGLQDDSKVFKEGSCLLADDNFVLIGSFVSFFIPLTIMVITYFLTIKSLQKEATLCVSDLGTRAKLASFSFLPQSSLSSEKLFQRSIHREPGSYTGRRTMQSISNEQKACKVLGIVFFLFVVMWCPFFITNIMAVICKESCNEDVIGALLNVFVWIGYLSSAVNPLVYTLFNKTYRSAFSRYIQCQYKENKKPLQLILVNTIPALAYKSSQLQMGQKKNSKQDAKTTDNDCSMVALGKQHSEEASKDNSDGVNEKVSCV
Sequence of Beta-2 adrenergic receptor (Homo sapiens) (P07550 whole entry, looked up): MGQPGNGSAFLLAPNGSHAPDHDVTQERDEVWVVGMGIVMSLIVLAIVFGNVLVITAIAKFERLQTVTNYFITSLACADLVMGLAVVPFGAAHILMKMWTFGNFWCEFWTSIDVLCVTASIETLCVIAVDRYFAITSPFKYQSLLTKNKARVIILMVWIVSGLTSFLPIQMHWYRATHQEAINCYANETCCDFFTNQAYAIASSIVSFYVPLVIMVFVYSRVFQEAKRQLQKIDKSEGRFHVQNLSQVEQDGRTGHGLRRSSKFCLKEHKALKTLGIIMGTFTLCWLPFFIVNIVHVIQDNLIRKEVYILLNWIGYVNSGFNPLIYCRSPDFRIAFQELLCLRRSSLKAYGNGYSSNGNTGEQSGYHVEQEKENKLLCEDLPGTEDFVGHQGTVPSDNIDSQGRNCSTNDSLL

In the case of `O=C(O)c1cccc(O)c1`, the Potency entry in [1], in assay [2], in [3], in assay [5], in [6] and in assay [7] was “inactive” in each case. Further, the Potency entry in assay [8], in assay [9], in assay [10], in assay [11], in assay [12] and in assay [13] was “inactive” in each case. Further, the Potency result in assay [14], in [15] and in assay [16] was “inactive” each time. Moreover, in [4], the result was inactive.

As for `CN1C[C@H](C(=O)N[C@]2(C)O[C@@]3(O)[C@@H]4CCCN4C(=O)[C@H](Cc4ccccc4)N3C2=O)C[C@@H]2c3cccc4[nH]cc(c34)C[C@H]21`, the Potency result in [1], in assay [2], in assay [3], in assay [5], in [6] and in assay [7] was “inactive” each time. Also, the Potency entry in assay [8], in assay [9] and in assay [10] was “inactive” throughout. Further, the result in [4] was inactive. Besides, in assay [16], the Potency is 22 nM (active).

On to `CCCCNc1ccc(C(=O)OCCN(C)C)cc1`, for which the Potency result in [1], in assay [2], in [3], in [5], in [6] and in [7] was “inactive” throughout. Besides, the Potency result in [8], in [9], in assay [10], in [17], in [18] and in [14] was “inactive” throughout. Moreover, the Potency result in assay [15], in assay [16] and in assay [19] was “inactive” throughout. Also, in assay [4], the result was inactive.

Take `CC(C)(Oc1ccc(Cl)cc1)C(=O)OCCCOC(=O)C(C)(C)Oc1ccc(Cl)cc1`: the Potency entry in assay [1], in [2], in assay [3], in [5], in assay [6] and in [7] was “inactive” throughout. Moreover, the Potency entry in [8], in assay [9], in assay [10], in assay [20], in assay [11] and in [12] was “inactive” each time. In addition, the Potency entry in assay [13], in assay [17], in assay [14], in assay [15] and in assay [16] was “inactive” in each case. In [4], the outcome was inactive.

For `CCCCC(=O)OCC(=O)[C@H]1[C@H](C)C[C@H]2[C@@H]3C[C@H](F)C4=CC(=O)C=C[C@]4(C)[C@@]3(F)[C@@H](O)C[C@@]21C`, the Potency entry in [1], in assay [2], in assay [3], in [5], in assay [6] and in assay [7] was “inactive” throughout. Besides, the Potency entry in assay [8], in assay [9], in assay [10], in assay [20], in [11] and in assay [12] was “inactive” throughout. Further, the Potency entry in assay [18], in assay [14], in assay [15], in [16] and in assay [19] was “inactive” in each case. For the same molecule, the result in [4] was inactive.

Turning to `COc1cc(C)ccc1O`, the Potency result in assay [1], in assay [2], in assay [3], in [5], in [6] and in assay [7] was “inactive” in each case. For the same molecule, the Potency result in assay [8], in [9], in assay [10], in [20], in assay [11] and in assay [12] was “inactive” each time. The Potency result in assay [13], in [17], in assay [14], in assay [16] and in [19] was “inactive” in each case. Moreover, the outcome in [4] was inactive.

Regarding `Cc1cn([C@@H]2O[C@H](CO)[C@@H](O)[C@@H]2F)c(=O)[nH]c1=O`, the Potency result in assay [1], in [2], in assay [3], in assay [6], in [7] and in assay [8] was “inactive” each time. Moreover, the Potency result in assay [9], in assay [10], in [11], in assay [12], in assay [13] and in [17] was “inactive” in each case. Moreover, the Potency entry in assay [18], in assay [14], in assay [16] and in assay [19] was “inactive” each time.

For the molecule `CC(C)NCC(O)c1ccc2ccccc2c1` (stereo not drawn), the Potency entry in assay [1], in [2], in assay [3], in assay [5], in assay [6] and in assay [7] was “inactive” in each case. Further, the Potency entry in [8], in assay [9], in assay [10], in assay [20], in [13] and in [17] was “inactive” each time. The Potency result in assay [18] and in [19] was “inactive” each time. Besides, the result in assay [4] was inactive.
